High-throughput results deposited in PubChem BioAssay by National Center for Advancing Translational Sciences (NCATS).
The full list was thinned out, with hits kept by preference.
Pf Dd2 growth – qHTS Primary assay for Inhibitors of Plasmodium falciparum Dd2 growth in vitro | P. falciparum Dd2 growth, SYBR Green, 72 h | Potency, µM (doses to about 28.9 µM), without a hit: at the highest dose activity, negative = inhibition, usual class: inhibitors | 120,000 compounds, 4.3% hits | AID 1347417, 2020; active means well fitted inhibition curve with a large enough effect;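 further: plate controls were DMSO vehicle for no effect and reference drug for full effect; nearly all actives have a fitted effect of over 65% in size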
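Readout: SYBR Green fluorescence, 485 nm excitation, 535 nm emission, after ~16 h lysis at 37C. Before that, Dd2-infected red cells (2.5% hematocrit) grew 72 h with compound, 29 uM top final concentration.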
An asterisk follows results filed as active; i = inactive; [ ] = another dose, or the depositor's remark. Potency means the concentration at half of the fitted maximal effect.

SMILES | Pf Dd2 growth
CN(C)C(=O)N1CCc2nc(-c3ccccc3)nc(-c3ccc(Cl)cc3)c2C1 | i
COc1ccc(NC(=O)N2CC(C(=O)N(C)C)C3(CCOCC3)C2)c(C)c1 (stereo not given) | 18%
O=C(c1cnc(Cc2c(Cl)cccc2Cl)[nH]c1=O)N1CCCCC1 | -2%
CCOC(=O)c1cnc2c(ccc3ccccc32)c1Nc1cccc(OC)c1 | 51%
CCc1nc2c(c(-c3ccc(Cl)cc3)n1)CCN(Cc1cc(C)on1)CC2 | i
CCOC(=O)c1cnc2cc(C(F)(F)F)ccc2c1Nc1cc(C)ccc1OC | 9%
O=C(C1CCOCC1)N1C[C@H]2OC(=O)N(CCc3cccc(Cl)c3)[C@H]2C1 | 3%
Cc1nnnn1-c1cccc(C(=O)N2CC[C@@](O)(C3CCOCC3)[C@H](C)C2)c1 | 12%
COC[C@@H]1CN(C(=O)c2cn3ccccc3n2)C[C@H]1c1ccncc1 | -8%
Cc1ccccc1NC(=O)N1CCC(CCNC(=O)C2(c3ccccc3)CC2)CC1 | -14%
O=C(Nc1ccnn1C1CCN(Cc2ccc(OC3CCCC3)cc2)CC1)C1CC1 | -4%
CCc1noc([C@@H]2CC(F)(F)CN2C(=O)c2ccn(CC)n2)n1 | 29%
CC(=O)Nc1ccc(S(=O)(=O)N[C@H]2CO[C@H]3[C@@H]2OC[C@H]3OC(=O)Nc2ccc(Oc3ccccc3)cc2)cc1 | 6.3µM*
CN(C)CCN(C)[C@@H]1[C@H](O)[C@H](CO)O[C@@H]1CNC1CCN(C)CC1 | 9%
Cc1ccccc1C(=O)N1CCC2(CC1)NCc1ccccc1-n1ccnc12 | i[5.79 µM]
Cc1cc(C(=O)N2CC[C@H]3C(=O)NCCCCCCN(Cc4ccncc4)[C@@H]3C2)n(C)n1 | -1%
O=C1CO[C@H]2CN(Cc3ccc4c(c3)OCO4)C[C@H]2N1Cc1ccccn1 | i
Cc1noc(C)c1-c1cc(-c2ccncc2)cn2cncc12 | -27%[44.1 µM]
CCc1ccccc1NC(=O)N1CCC2(CC1)C(=O)N(CC(=O)NC(C)C)CN2c1ccccc1 | 0%
COc1cncc([C@@H](NC(=O)c2ccc3c(c2)CCC3)C2CC(O)C2)c1 (stereo not given in full) | 1%
Cc1ccc(NC(=O)C2N(C(C)C)C(=O)C23CCCC3)cc1 (stereo not given) | 0%
COc1cccc(OCCCCn2c(-c3ccc(Cl)cc3)nc3ccccc3c2=O)c1 | 10µM*
COc1cccc(N2CCN(C(=O)C3CCCN(Cc4cccnc4)CCC(=O)NCC3)CC2)c1 (stereo not given) | 4µM*
CCOC(=O)c1ccc(N2C(=O)c3n[nH]c(C)c3C2c2ccc(C(C)(C)C)cc2)cc1 (stereo not given) | 23%
CN1C[C@H](C(=O)Nc2nccs2)C[C@H]1c1cccc(C(F)(F)F)c1 | 2.8µM*
SMILES | Pf Dd2 growth
CC(C)CC(=O)N1C[C@@H](Oc2ccccc2)C[C@H]1C(=O)N1CCCC1 | -1%
O=C(c1cccnc1)N1CCC(Oc2ccccc2)C1 (stereo not given) | -16%
COc1cccc(NC(=O)[C@@H]2C[C@H](c3ccc(F)cc3)N([S+](C)(=O)[O-])C2)c1 | 6.3µM*
Cc1ccc(Cl)cc1N1CCN(C(=O)c2ccc3c(c2)N(Cc2ccccc2)CCS3)CC1 | 8.9µM*
CC1(c2ccccc2)CCCN(C(=O)CCn2ccc(=O)[nH]c2=O)C1 (stereo not given) | -8%
CCOC(=O)c1cnc2ccc(OC)cc2c1NCCc1ccccc1 | 4µM*
Cn1nc(C(=O)N2CCOCCNC(=O)CC2)c2ccccc21 | -1%
COc1ccc([S+](=O)([O-])c2nnn3c2nc(NCc2ccncc2)c2ccccc23)cc1 | -15%
CN1CC(=O)N(c2ccccc2)Cc2c(NCCCc3ccccc3)ncnc21 | 6.3µM*
CC(CNC(=O)C1CCC(=O)N(C2CC2)C1)(c1ccccc1)c1ccccc1 (stereo not given) | 1%
COc1ccccc1CNC(=O)C1CCCN(Cc2cccnc2)CCC(=O)NCC1 (stereo not given) | -11%
COc1cccc(CCC(=O)N2CCC(C3CCNC3)CC2)c1 (stereo not given) | 11%
O=S(=O)(N[C@H]1[C@H](O)[C@H](O)C[C@@H]1c1cncnc1)c1ccc(C(F)(F)F)cc1 | 1%[44.1 µM]
CCCNC(=O)C1COC2(CCN(C(=O)c3ccccc3Cl)CC2)N1C(=O)c1cccc(F)c1 (stereo not given) | -17%
COc1ccc(OC)c(CCNC(=O)c2ccc3c(c2)N(Cc2ccccc2)CCS3)c1 | -21%
N#Cc1ccc(S(=O)(=O)N2CCC3(CC2)CC(CC(=O)N2CCOCC2)CCO3)cc1 (stereo not given) | 87%
COc1cccc(CNC[C@H]2O[C@H](Cc3cc(-c4ccccc4)on3)CC[C@@H]2O)c1 | 2.5µM*
O=C(Cc1ccc(Cl)cc1)N1CCC2(CC1)NC(=O)N(c1ccc(F)cc1)N2 | -11%
CCOC(=O)c1[nH]c2c(c1Cc1ccccc1)C(=O)CC(c1ccc(Cl)cc1)C2 (stereo not given) | 10µM*
COC[C@@H]1CN(c2cnccn2)C[C@H]1C(=O)NCc1ccccc1OC | -44%
O=C(NC(C(=O)N1CCCC1)C1CCN(C(=O)Cc2ccccc2)CC1)c1ccccc1 (stereo not given) | -3%
O=S(=O)(c1ccccc1)N1CCC(n2cnnc2C2CC2)CC1 | 10%
C[C@]1(CO)C2CC[C@@H](O)[C@@H](CC(=O)N3CCCC3)[C@]2(C)CC[C@H]1OC(=O)Nc1ccccc1 (stereo not given in full) | 8.9µM*
Cc1ccc(CN2C(=O)c3ccccc3Sc3ccc(C(=O)NCCCN4CCOCC4)cc32)cc1 | i
Cc1ccccc1-c1nc(CS(=O)(=O)CC(=O)Nc2c(C)cccc2C)c(C)o1 | 4%
SMILES | Pf Dd2 growth
CCNC(=O)c1ccc2c(c1)C1(CCN(CC3CC3)C1)CN2Cc1ccccc1 (stereo not given) | i
COc1ccc(-c2cn3c(n2)CO[C@@H](CNC(=O)C2CCCC2)C3)cc1 | -21%[44.1 µM]
COc1ccc(N2CCN(CC(O)COc3ccc(C)cc3C)CC2)cc1 (stereo not given) | 1%
CCc1ccc2nc(N3CCC(C(=O)NCCC(C)C)CC3)sc2c1 | i
Cc1noc(C)c1-c1ccc(S(=O)(=O)N[C@@H]2[C@@H](N)[C@H]3CCO[C@H]32)s1 | i
CCOC(=O)C1CCCN(C(=O)C2CC(c3ccccc3)CN(C(=O)c3cccc(F)c3)C2)C1 (stereo not given) | i
Cc1cnc(C(=O)N2CCC(c3noc(-c4cccnc4)n3)C2)cn1 (stereo not given) | i[5.79 µM]
CCOc1ccccc1CN1CCCCCCNC(=O)CC1c1ccccc1 (stereo not given) | 11µM*
CCOc1ccc(NC(=O)Cn2c(N3CCN(c4ccccc4)CC3)nc(C)cc2=O)cc1 | i
O=C(Cc1ccccc1)NCC1CN(Cc2ccc(C(=O)O)cc2)CC12CN(c1ccccc1)C2 (stereo not given) | i
Cc1cc(Nc2ccccc2Cl)n2nc(-c3ccco3)nc2n1 | -28%
COc1ccccc1NC(=O)N1CCC(N2CC3CC(C2)[C@H]2CCCC(=O)N2C3)CC1 (stereo not given in full) | -13%
C=Cc1ccc(CSc2nc(-c3ccc(OC)cc3)nc3c2Cc2c(CO)cnc(C)c2O3)cc1 | 3.2µM*
Cc1cccc(NC(=O)C(=O)NCC(c2cccnc2)N2CCN(Cc3ccccc3)CC2)c1 (stereo not given) | 7.9µM*
CCOc1cc(C(=O)N2CCC[C@H]2c2nc(-c3ccc(C)cc3)no2)cc(OCC)c1OCC | i
COCC(=O)Nc1ccc(-c2noc([C@@H]3CCCN3Cc3ncc[nH]3)n2)cn1 | -23%[44.1 µM]
